About 79,000 compounds went through this panel and 15% of them were active in at least one assay; those are over-represented in the sample as a whole. The source made the active and inactive calls. Cut-off read from the data, not from the text of the source: active = growth inhibition above about 70%; inactive = the rest.
Experiment: NCI Yeast Anticancer Drug Screen. Data for the mgt1 strain (AID 153)
Conditions: S. cerevisiae mgt1 mutant growth inhibition, hits give high values
Method: Growth inhibition of yeast strains with defined genetic alterations is measured as a screen for potential anti-cancer activity. Selected strains with alterations in DNA damage repair or cell cycle control were exposed to compounds and growth inhibition was measured relative to vehicle treated controls. The strain used in this assay is mgt1

Measured: growth inhibition

CC1CC[C@]2(C(=O)O)CCC3(C)C(=CC(=O)C4[C@@]5(C)CCC(=O)C(C)(C)C5CC[C@]43C)[C@@H]2[C@H]1C (stereo not given in full)
inactive: at 1.2 µM 4% | at 3.7 µM 9%
active: at 11.0 µM 88% | at 33.0 µM 97% | at 100.0 µM 97%

CCCC/C([O-])=C1/C(=O)N(c2ccccc2)N=C1C.CCCC/C([O-])=C1/C(=O)N(c2ccccc2)N=C1C.[Cu+2]
inactive: at 1.2 µM -2% | at 3.7 µM -1% | at 11.0 µM 0% | at 33.0 µM 0% | at 100.0 µM -5%

CCCCC(CC)C(=O)[O][Sn]([CH2]CCC)([CH2]CCC)[O]C(=O)C(CC)CCCC (stereo not given)
active: at 33.0 µM 95% | at 100.0 µM 98%
inactive: at 1.2 µM -11% | at 3.7 µM 9% | at 11.0 µM 60%

COC(=O)Oc1cc(Cl)c(Cl)cc1Cl
inactive: at 1.2 µM -1% | at 3.7 µM 0% | at 11.0 µM 1% | at 33.0 µM -3% | at 100.0 µM 1%

COC(=O)/C=C(/C(=O)OC)C(Cl)(Cl)Cl
active: at 100.0 µM 99%
inactive: at 1.2 µM 3% | at 3.7 µM -3% | at 11.0 µM 5% | at 33.0 µM 59%

CCCCCCCCCCCCCCCCCC(=O)NCCCN(C)C
active: at 33.0 µM 98% | at 100.0 µM 98%
inactive: at 1.2 µM -13% | at 3.7 µM -11% | at 11.0 µM -19%

CCCCNC1CCC2(SCCS2)c2[nH]c3ccccc3c21 (stereo not given)
inactive: at 1.2 µM 2% | at 3.7 µM -2% | at 11.0 µM 7% | at 33.0 µM -5% | at 100.0 µM 7%

O=C1C=C(Cl)C(=O)N1c1cccc(Cl)c1
active: at 11.0 µM 99% | at 33.0 µM 99% | at 100.0 µM 100%
inactive: at 1.2 µM -3% | at 3.7 µM 67%

From PubChem BioAssay (NCI)
